eIF4H inh = inhibitors of RNA binding by human eIF4H | eIF4H fluorescence polarization binding assay | inhibition, % at 35 µM | hit rate 0.94% among 290,000;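 also: calls also rest on retests at 20 µM and on dose response follow-up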
eIF4E-4G inh = inhibitors of eIF4E and eIF4G interaction in translation initiation; P63073+Q04637; inhibition, % at 21.7 µM; TR-FRET eIF4E-eIF4GI(517-606) binding, 2 h; AID 782; hit rate 0.37% among 220,000;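 active = inhibition above about 30%, limit read from the data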
MLLE-PAM2 inh = blocks PAM2 peptide binding to the PABP1 MLLE domain | inhibition, % at 20 µM | GST-MLLE / FITC-PAM2 fluorescence polarization | AID 588489 | P11940 | hit rate 0.36% among 360,000; in the data active = inhibition above about 35%, passing the limit was not always enough
Target sequence (P11940 whole entry, looked up, the tested form may be a part): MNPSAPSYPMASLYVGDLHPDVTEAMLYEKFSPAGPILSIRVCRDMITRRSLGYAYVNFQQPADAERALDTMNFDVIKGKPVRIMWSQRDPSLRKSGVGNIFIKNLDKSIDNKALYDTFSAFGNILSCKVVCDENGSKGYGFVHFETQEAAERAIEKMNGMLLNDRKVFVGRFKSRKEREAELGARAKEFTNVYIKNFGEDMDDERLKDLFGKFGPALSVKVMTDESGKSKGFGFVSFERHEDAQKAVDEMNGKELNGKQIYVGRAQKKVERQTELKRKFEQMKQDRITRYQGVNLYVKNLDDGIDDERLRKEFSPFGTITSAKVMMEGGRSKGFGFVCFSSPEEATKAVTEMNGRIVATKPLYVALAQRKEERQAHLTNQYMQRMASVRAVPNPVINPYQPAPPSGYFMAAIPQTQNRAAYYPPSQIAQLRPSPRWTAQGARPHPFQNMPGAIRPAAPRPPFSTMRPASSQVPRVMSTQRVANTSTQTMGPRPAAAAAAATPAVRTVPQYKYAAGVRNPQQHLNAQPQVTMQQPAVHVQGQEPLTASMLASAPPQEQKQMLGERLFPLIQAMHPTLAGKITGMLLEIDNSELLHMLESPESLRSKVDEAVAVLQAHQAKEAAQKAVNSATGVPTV
PABP polyA inh = PABP-poly(A) binding inhibition. PABP-poly(A) RNA binding, fluorescence polarization. calls only at 35 µM. hit rate 1% among 290,000;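 also: calls also rest on retests at 20 µM and on dose response follow-up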
Of the large screens only hits and unclear results are named; the others gave an inactive call; [ ] = dose if it differs, or a comment. Most compounds without a hit are left out; they make up all but 1.5% or so of the library. Unless noted, no rule for the calls is given here.

Clc1ccc(OCCCn2cncn2)cc1Cl	eIF4E-4G inh 93[fluorescence artefact?]
Cc1ccc(/C=C2\SC(=S)N(c3c(C)n(C)n(-c4ccccc4)c3=O)C2=O)cc1	MLLE-PAM2 inh 47
CC(/C=N/n1c(-c2cc(C)[nH]n2)n[nH]c1=S)=C\c1ccccc1	eIF4H inh active, PABP polyA inh active
O=C1c2cccc3cccc(c23)C(=O)N1/N=C/c1ccc(O)cc1O	none
CCN1C(=O)[C@H]2[C@@H](c3ccc(C)cc3)N[C@]3(CCCN(CCC(C)C)C3=O)[C@H]2C1=O	none (no result: eIF4H inh, eIF4E-4G inh, PABP polyA inh)
CC(C)(C)c1cc(-c2csc(Nc3ccccc3)[n+]2Cc2ccc(C(=O)O)cc2)cc(C(C)(C)C)c1O	eIF4H inh 52, PABP polyA inh active
COc1cccc(CNC(=S)Nc2ccc3c(c2)c(=O)n(C)n3Cc2ccc(F)cc2)c1	none (no result: eIF4H inh, eIF4E-4G inh, PABP polyA inh)
CC1(C(=O)NCCc2ccccc2)Cc2c(-c3cccc(C(N)=O)c3)ccnc2O1 (configuration not stated)	none (no result: eIF4H inh, eIF4E-4G inh, PABP polyA inh)
O=C(CSC1=NCCS1)Nc1ccccc1F	MLLE-PAM2 inh 43
Cc1nc(S/C(=C/c2ccc(-c3ccc(C(=O)O)cc3)o2)C(=O)O)n[nH]1	PABP polyA inh active
C[C@H](CO)N1C[C@H](C)[C@H](CN(C)C(=O)CCC(F)(F)F)OCc2cnnn2CCCC1=O	none (no result: eIF4H inh, eIF4E-4G inh, PABP polyA inh)
Cc1ccccc1NC(=S)NC(=O)c1cncc(Br)c1	none
CC1CN(c2nc3ccccc3nc2C(C#N)C(=O)NCc2ccc3c(c2)OCO3)CC(C)O1 (configuration not stated)	PABP polyA inh active
O=C(Nc1ccc(N2CCOCC2)c(S(=O)(=O)Nc2ccc(Cl)cc2)c1)c1cnccn1	MLLE-PAM2 inh 40.4
O=C(NCC(F)(F)F)c1ccc2sc([C@H]3C[C@H](O)[C@@H](CO)O3)nc2c1	none (no result: eIF4H inh, eIF4E-4G inh, PABP polyA inh)
COc1ccc(OC)c(S(=O)(=O)NCCCN2CCOCC2)c1	none (no result: eIF4H inh, eIF4E-4G inh, PABP polyA inh)
COC(=O)c1ccc(Oc2nc(NC(C)C)nc(N(C)C)n2)cc1	none
COc1ccc(C2C=C(c3ccc(C)cc3)Nc3ncnn32)cc1 (configuration not stated)	MLLE-PAM2 inh 41.2 (no result: eIF4E-4G inh)
COc1ccc(NC(=O)CNc2ccc(OC)c(S(=O)(=O)N3CCOCC3)c2)cc1	none (no result: eIF4H inh, eIF4E-4G inh, PABP polyA inh)
Cc1cc(C)cc(NC2=CC(=O)CC(c3ccco3)C2)c1 (configuration not stated)	none
O=C(Nc1nc(-c2ccccc2)cs1)c1ccco1	eIF4E-4G inh 66
CCOC(=O)c1cc(-c2ccc(OC)cc2)nc2c1c(C)nn2CCC(N)=S	MLLE-PAM2 inh 35
CC(C)CNC(=O)c1[nH]c(C(F)(F)F)nc1-c1ccccc1	none (no result: eIF4H inh, eIF4E-4G inh, PABP polyA inh)
O=C(Nc1ccc(F)cc1F)c1noc2c1CCC2	eIF4H inh 85, PABP polyA inh active
NS(=O)(=O)c1ccc(CCNC(=O)C2Cc3ccccc3CN2C(=O)c2ccco2)cc1 (configuration not stated)	none
COc1ccc(NC(=O)CSc2ccccc2)cn1	MLLE-PAM2 inh 42
O=C(C=C1SCCS1)/C=C/c1ccco1	eIF4H inh 90, PABP polyA inh active
NS(=O)(=O)c1ccc(NC(=O)c2ccc(-c3ccccc3)cc2)cc1	none
O=C(NC1CCCCC1)C1CCN(c2cnccn2)CC1	eIF4E-4G inh 39.8
CCc1nc2ccc(C(=O)N(C)CCCN(C)C)cn2c1N(C)CCCc1ccccc1	none (no result: eIF4H inh, eIF4E-4G inh, PABP polyA inh)
COc1cccc(CN(C)C(=O)CC[C@H]2O[C@@H](n3ccc(=O)[nH]c3=O)[C@H](O)[C@@H]2O)c1	none (no result: eIF4H inh, eIF4E-4G inh, PABP polyA inh)
O=C(NCc1cccc(F)c1)Nc1nnc([C@@H]2C[C@H](O)[C@@H](CO)O2)s1	none (no result: eIF4H inh, eIF4E-4G inh, PABP polyA inh)
COc1cc(F)ccc1-c1csc(C(O)c2ccccc2)n1 (configuration not stated)	none (no result: eIF4H inh, eIF4E-4G inh, PABP polyA inh)
Cc1ccc(NC(=O)Cn2nc(C(=O)O)c3ccccc3c2=O)c([N+](=O)[O-])c1	none (no result: eIF4E-4G inh)
C=C(C)C(=O)Nc1ccc2c(c1)OCCOCCOCCO2	eIF4H inh 90, PABP polyA inh active
O=C1N=C(N2C=CC(=C3C=CNC=C3)C=C2)/C(=C/N=NC(=O)c2ccccc2O)S1	MLLE-PAM2 inh 48 (no result: eIF4H inh, eIF4E-4G inh, PABP polyA inh)
C=C(C)C(=O)Nc1cccc(C2=NOC3(C2)C[C@@H](C(N)=O)N(C(=O)CCCCC)C3)c1 (some centres not stated)	eIF4H inh 81, PABP polyA inh active (no result: MLLE-PAM2 inh)
CCn1c(O)c(N=NC(=O)CNc2cccc(C)c2)c2ccccc21	none
CN(C)CCNc1nc(Oc2ccccc2)c2sccc2n1	none (no result: eIF4H inh, eIF4E-4G inh, PABP polyA inh)
COc1ccc(OC)c(NC(=O)C2(C)CCN2C(=O)CCC2CCCC2)c1 (configuration not stated)	none (no result: eIF4H inh, eIF4E-4G inh, PABP polyA inh)
CCCCCC(=O)N1CC2(CC(c3cccc(NC(=O)[C@@H]4CCC(=O)N4)c3)=NO2)C[C@@H]1C(N)=O (some centres not stated)	none
C[C@@H]1CCCCO[C@@H](CN(C)C(=O)Cc2ccccc2)[C@@H](C)CN([C@H](C)CO)C(=O)c2cc(N(C)C)ccc2O1	none (no result: eIF4H inh, eIF4E-4G inh, PABP polyA inh)
Oc1[nH]c(=S)sc1/C=C1\C(c2ccccc2)=Nc2ccccc21	eIF4H inh 56.9
CN1CCN(c2ccc(CNC(=O)C3(C)Cc4c(-c5ccc6c(c5)OCO6)ccnc4O3)cc2)CC1 (configuration not stated)	none (no result: eIF4H inh, eIF4E-4G inh, PABP polyA inh)
C=CCNC(=S)NNC(=O)c1ccco1	none
CCCS(=O)(=O)NC(=O)C1(C)CCCN(C(=O)c2ccc(F)c(Cl)c2)C1 (configuration not stated)	none (no result: eIF4H inh, eIF4E-4G inh, PABP polyA inh)
CCCCN1/C(=C/c2cccc[n+]2C)Sc2cc(NC(C)=O)ccc21	PABP polyA inh active (no result: eIF4E-4G inh)
Cc1ccccc1NC(=O)CSc1nnc(-c2ccco2)c(-c2ccco2)n1	eIF4H inh 99, PABP polyA inh active
Cc1ccc(NC2=CC(=O)CC(c3ccco3)C2)c(N)c1 (configuration not stated)	eIF4H inh 104, PABP polyA inh active
N#C/C(=C\c1ccc(OCc2ccc(Br)cc2)cc1)C(=O)Nc1cccc(C(=O)O)c1	none (no result: eIF4E-4G inh)
COc1ccc(OCC(=O)Nc2ccc3c(c2)nc(CCn2ccccc2=O)n3C)cc1	none (no result: eIF4E-4G inh)
CC(=O)Nc1ccc2ccc3cccc4ccc1c2c34	eIF4H inh 60
Cc1cc(O)ccc1NC(=S)NC(=O)c1cncc(Br)c1	MLLE-PAM2 inh 44 (no result: eIF4E-4G inh)
CCCc1n(CC(O)COCc2ccccc2)c2ccccc2[n+]1C (configuration not stated)	none
Cc1nnc(-c2ccco2)c2cn(-c3cccc(Br)c3)nc12	eIF4H inh 64
COC(=O)c1ccc(COc2cccn3c(N(C)C(=O)CCC4CCCC4)c(C)nc23)cc1	none (no result: eIF4H inh, eIF4E-4G inh, PABP polyA inh)
CCOC(=O)C(CC1=CS(=O)(=O)c2ccc(Cl)cc21)(NC(C)=O)C(=O)OCC	none (no result: eIF4H inh, eIF4E-4G inh, PABP polyA inh)
N#C/C(=C/c1ccc(N2CCOCC2)c([N+](=O)[O-])c1)C(N)=O	eIF4H inh 62, PABP polyA inh active
O=C(O)c1ccccc1-c1ccccc1C(=O)Nc1ccc2c(c1)C(O)c1ccccc1-2 (configuration not stated)	none (no result: eIF4H inh, eIF4E-4G inh, PABP polyA inh)
CCOC(=O)C1(C)CCN1C(=O)c1cc(-c2ccc(Cl)cc2)oc1C (configuration not stated)	none (no result: eIF4H inh, eIF4E-4G inh, PABP polyA inh)
CCCCOC(=O)c1ccc(N)cc1	eIF4H inh active, PABP polyA inh active
CC12CCCCN1CCCc1c2[nH]c2ccccc12 (configuration not stated)	eIF4H inh inconclusive, MLLE-PAM2 inh 40, PABP polyA inh inconclusive
NS(=O)(=O)c1ccc(NC(=S)NCc2ccc(Cl)cc2)cc1	eIF4E-4G inh 35

Bioassay records: PubChem, several laboratories
